Screening data from PubChem BioAssay.
RORgamma inh: blocks mouse ROR gamma transcriptional activity; P51450; Drosophila S2 Gal4-RORgamma UAS-luciferase reporter, 20 h; Potency, µM (highest dose often 53.6 µM), hits mostly inhibitors; actives 5.4% (n = 310,000); note: nearly all actives have a fitted effect of over 60% in size
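Luciferase reporter read in Schneider cells carrying Gal4-RORγ (mouse) and UAS-Photinus luciferase; cells given compound 1 h before 700 uM copper sulfate induction, then incubated 20 h at ambient temperature.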
Six1-Eya2 blk: inhibitors of human Six1/Eya2 interaction; activity change, % (concentration not given with the values); AlphaScreen GST-Six1/His-Eya2 binding, biochemical; stronger effect = lower value; actives 0.56% (n = 360,000); Q15475+O00167; AID 651725; in the data active = activity change below about -65%; inconclusive = mostly about -30% to -63%
Target sequence (O00167 whole entry, looked up): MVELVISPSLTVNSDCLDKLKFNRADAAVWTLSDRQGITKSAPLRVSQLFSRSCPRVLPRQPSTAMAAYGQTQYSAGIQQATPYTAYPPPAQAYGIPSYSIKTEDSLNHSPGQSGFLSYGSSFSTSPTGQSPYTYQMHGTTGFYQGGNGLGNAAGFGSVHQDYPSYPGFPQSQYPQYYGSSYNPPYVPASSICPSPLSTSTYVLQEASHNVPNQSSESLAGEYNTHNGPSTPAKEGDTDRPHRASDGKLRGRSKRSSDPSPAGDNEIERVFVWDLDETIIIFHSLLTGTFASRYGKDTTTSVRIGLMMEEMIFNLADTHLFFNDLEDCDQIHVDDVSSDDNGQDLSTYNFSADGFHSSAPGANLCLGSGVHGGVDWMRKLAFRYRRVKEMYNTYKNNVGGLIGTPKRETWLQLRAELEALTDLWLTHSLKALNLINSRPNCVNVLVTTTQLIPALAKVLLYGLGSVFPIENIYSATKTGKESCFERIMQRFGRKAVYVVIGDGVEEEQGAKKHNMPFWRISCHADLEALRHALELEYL
Target sequence (Q15475 whole entry, looked up): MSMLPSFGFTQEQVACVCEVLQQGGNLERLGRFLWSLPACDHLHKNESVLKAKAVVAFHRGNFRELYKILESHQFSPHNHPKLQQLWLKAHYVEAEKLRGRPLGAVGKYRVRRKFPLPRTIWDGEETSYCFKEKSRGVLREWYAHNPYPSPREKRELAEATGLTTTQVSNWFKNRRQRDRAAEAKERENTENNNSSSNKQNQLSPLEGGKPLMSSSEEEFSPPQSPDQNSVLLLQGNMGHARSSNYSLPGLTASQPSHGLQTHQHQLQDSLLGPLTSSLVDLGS
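Six1/Eya2 binding was read as AlphaScreen signal after compounds were pinned into GST-Six1 plus His-tagged Eya2 (5X stock 250/500 nM) in pH 8.0 Tris/NaCl/TCEP buffer, beads added, then incubated 1 h, 37 C, dark.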
p53 reactivation: re-activators of mutant p53; actives 0.063% (n = 320,000); AID 504706; Potency, µM (highest dose often 92.2 µM), most hits filed as activators; H1299 p53-A138V BP100-luciferase reporter, luminescence, 24 h; note: nearly all actives have a fitted effect of over 45% in size
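p53-null H1299 cells stably carrying temperature-sensitive p53-A138V and a BP100-luciferase reporter were pinned with compounds (4-point, 1:5 series) and held 24 hrs at 37 deg C. Luminescence was read 10 min after detection reagent.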
CtBP-E1A inh: inhibitors of CtBP/E1A interaction | AlphaScreen GST-E1A/His-CtBP binding, 1536-well; stronger effect = lower value | activity change, % (test concentration not listed) | actives 0.49% (n = 340,000); in the data active = activity change below about -65%; inconclusive = mostly about -30% to -63%
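Steps: dispense buffer (Tris pH 8.0, NaCl 300 mM, TCEP 1 mM, BSA, Tween 20); add 5X protein mix (GST-E1A, His-CtBP, 125 nM each); pin 23 nL compound; 2 h at 37 °C, dark; add 5X beads (50 ug/mL); 1 h; read.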
VP16 counter: Gal4-VP16 reporter inhibition counter-screen. Potency, µM (titrated, usually from 53.6 µM), actives largely listed as inhibitors. actives 3.5% (n = 310,000). Drosophila S2 Gal4-VP16 UAS-luciferase, luminescence, 20 h;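 note: Gal4-VP16 expression switched on by copper sulfate through the metallothionein promoter; nearly all actives have a fitted effect of over 50% in size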
Hits are given with their value; . = inactive; ? = inconclusive; / = no result shown; [ ] = remark or other dose. The list is not random: actives were taken first. Their share in the collection is about 5.4%. Unless noted, calls come from the whole dose curve; as a rule, active = well fitted curve in the direction sought with a large enough effect; inconclusive = small, poorly fitted or top-dose-only effect, or another doubt; inactive = no such curve, though single readings can be large; an effect the other way counts as inactive or inconclusive.

SMILES	RORgamma inh	Six1-Eya2 blk	p53 reactivation	CtBP-E1A inh	VP16 counter
COc1ccccc1CNc1nc(=S)[nH]c2cc(OC)c(OC)cc12	.	-81	.	-85	?
O=C(CCN1CCOCC1)NNC(=S)NC(=O)c1ccc(Br)cc1	11µM	.	.	.	?
COc1ccc(C)cc1Nc1n[n+](-c2ccccc2)c(-c2ccc(N(C)C)cc2)s1	11.2µM	.	.	.	5.62µM
CCN(CCCn1c(=S)[nH]c2ccc(N3CCOCC3)cc2c1=O)c1ccccc1	3.98µM	.	.	.	?
CN(Cc1ccccc1)Cc1nc2scc(-c3ccccc3)c2c(=O)[nH]1	3.16µM	.	.	.	?
CC(=O)NC(CCCN1C(=O)c2ccccc2C1=O)c1nnn(C)n1 (configuration not stated)	.	.	.	.	.
CCc1cc(C(=O)NNC(=S)NCC2CCCO2)cs1 (configuration not stated)	16µM	.	.	.	.
COc1ccc(Cc2nnc(SCC(=O)Nc3nc(C)cs3)o2)cc1	35.5µM	.	.	.	.
CN1CCc2c(c3c(n2C)CCN(C)[C@H]3c2ccccc2F)[C@@H]1c1ccccc1F	.	/	.	/	.
COc1ccccc1Nc1nc(-c2sc(NC(=O)C(C)(C)C)nc2C)cs1	?	.	.	.	6.3µM
O=[N+]([O-])c1ccccc1/C=C/C=N/n1c(-c2ccco2)n[nH]c1=S	8.9µM	.	.	.	.
C/C(=N\NC(=S)Nc1c(C)cccc1C)c1ccc(O)cc1	8.9µM	.	.	.	?
Cc1ccc2c(C)nc(N/C(N)=N/S(=O)(=O)c3ccccc3)nc2c1	.	.	.	.	.
Clc1nssc1=Nc1ccccc1	?	.	.	.	?
N#CC(CC(=O)c1ccc(F)cc1)c1ccc2c(c1)OCO2 (configuration not stated)	.	.	.	.	.
Cc1ccc(O)c(N=Nc2ccccc2)n1	1µM	.	/	.	2.8µM
CCOc1ccc(/C=N/NC(=O)c2ccccc2NC(=O)c2ccc(OC)cc2)cc1	7.1µM	.	?	.	7.1µM
COc1ccc(NC(=O)CSc2nnc(-c3cccs3)n2N)c(OC)c1	/	.	.	.	/
CC(C)c1ccc(S(=O)(=O)/N=C2/C=CC(=O)c3ccccc32)cc1	?	/	.	/	18µM
Fc1ccccc1/C=N/Nc1ncnc2ccccc12	2.8µM	.	.	.	4.5µM
FC(F)Oc1ccccc1/C=N/Nc1nc2ccccc2o1	?	.	.	.	?
CC1=C(C(=O)OC2CCC(C)CC2)C(c2ccc(O)c([N+](=O)[O-])c2)NC(=O)N1 (configuration not stated)	.[1.91 µM]	.	/	.	.
S=c1[nH]nc(-c2ccco2)n1/N=C/C(Cl)=C/c1ccccc1	3.98µM	.	?	.	11.2µM
CC(C)c1ccc(S(=O)(=O)/N=C2\C=C(NS(=O)(=O)c3ccccc3)C(=O)c3ccccc32)cc1	.	.	.	.	.
CSc1nncn1/N=C/c1ccc([N+](=O)[O-])cc1	.	.	.	.	?
SMILES	RORgamma inh	Six1-Eya2 blk	p53 reactivation	CtBP-E1A inh	VP16 counter
C=CCn1c(-c2ccc(OC)cc2)nc2ccccc21	?	.	.	.	.
COc1cc(CNCCc2ccccc2)cc(Cl)c1OCc1ccccc1	?	.	.	.	?
N#C/C(=C(/O)c1ccc([N+](=O)[O-])cc1)c1nc2ccccc2[nH]1	.	.	.	.	.
COc1ccc(C(=O)Nc2nnc(SCC(=O)NC3CCCC3)s2)c(OC)c1	3.2µM	.	?	.	?
O=c1c2cc(N3CCOCC3)ccc2[nH]c(=S)n1Cc1ccco1	14.1µM	.	?	.	?
Cc1ccc(F)c(N=Cc2c(O)c3ccccc3oc2=O)c1	.	.	.	/	.
COc1ccc(CNc2ccnc(-c3ccccc3CN(C)C)n2)c(OC)c1	.	/	/	/	.
Cc1ccc(-c2oc3ccccc3c(=O)c2OCC(=O)O)cc1	.	.	.	.	.
CC(C)NC1=C(Cl)C(=O)c2ccccc2C1=O	?	?	.	?	?
O=C(N/N=C/C1CC2C=CC1C2)c1ccccc1O (configuration not stated)	4.47µM	.	.	.	?
Oc1ccc(/C=N/Nc2nccnc2Cl)c(O)c1	?	-92	?	-96	16µM
Cc1cccnc1NC(=S)NC(=O)/C=C/c1ccccc1	4.5µM	?	.	.	6.3µM
O=C(NNS(=O)(=O)c1ccc(Cl)cc1)c1cccc(S(=O)(=O)N2CCOCC2)c1	.	.	.	/	.
Cn1c(=N)n(CC(=O)O)c2ccccc21	.	.	.	.	.
CCOC(=O)c1ccc(OCC(=O)c2ccc(O)cc2O)cc1	0.25µM	.	.	.	1.1µM
C=CCOC(=O)N[C@@H](Cc1ccccc1)/C(C(=O)OC)=C(\C)NCc1ccccc1	?	/	/	/	.
Cc1ccc(N2CCN(CC(O)COc3ccccc3)CC2)cc1 (configuration not stated)	.	.	?	.	.
CCn1c(SC(C)C(=O)O)nc2sc3c(c2c1=O)CCC3 (configuration not stated)	5.6µM	.	.	.	7.1µM
CN1CCN(c2ncc3nc(-c4cccs4)c(=O)n(-c4ccccc4)c3n2)CC1	.	/	/	/	.
CC(C)c1ccccc1NC(=S)NC(C)c1ccccc1 (configuration not stated)	?	.	.	.	?
COc1ccc(N2CCC(CNC(=O)Nc3ccc(C)c(C)c3)C2)cc1 (configuration not stated)	.	?	.	.	.
CCC(=O)Nc1cccc(C(=O)/C=C/c2cccs2)c1	?	.	.	/	?
COc1ccc(C(=O)c2ccc(OC)c(Br)c2)cc1Br	.	.	.	.	?
CC1C(=O)NN=C1C(=O)N/N=C\c1ccc(O)cc1O (configuration not stated)	.[10 µM]	-92	.	.	.
CCN1CCN(C(=O)NC(C(=O)NC2C(=O)N3C(C(=O)O)=C(CSc4nnnn4C)CSC23)c2ccc(O)cc2)C(=O)C1=O (configuration not stated)	.	/	/	/	.
SMILES	RORgamma inh	Six1-Eya2 blk	p53 reactivation	CtBP-E1A inh	VP16 counter
C[C@H](NC(=O)c1nc[nH]c1C(=O)N[C@@H](CCCCNC(=O)OC(C)(C)C)C(=O)OC(C)(C)C)c1ccccc1	5.62µM	.	.	.	11.2µM
CC(/C=N/n1c(COc2ccccc2)n[nH]c1=S)=C\c1ccccc1	2.5µM	.	.	.	?
NC(=S)NNC(=O)c1cccc(Br)c1	6.31µM	/	.	/	.
CCC(C)n1c(S(=O)(=O)O)nc2ccccc21 (configuration not stated)	.	.	.	.	.
O=C(NC(=S)Nc1cc([N+](=O)[O-])ccc1O)c1cccnc1	2µM	.	.	/	12.6µM
COc1ccc(CNC(=S)Nc2ccc(F)c(Cl)c2)cc1OC	11µM	.	.	.	.
CC(C)c1ccc(S(=O)(=O)N2CCC(C(=O)N3CCC3)CC2)cc1	/	.	.	.	/
COc1ccc(-c2nc3ccccc3n2Cc2ccccc2)cc1	4µM	.	.	.	?
COc1cccc(/C=N/NC(=O)c2nnn(-c3nonc3N)c2CN(C)C2CCCCC2)c1	/	.	/	.	/
